# The list is not random: actives were taken first. Their share in the collection is about 10%.
# Lamin A splicing = qHTS Assay for Modulators of Lamin A Splicing. HeLa LMNA splicing GFP/RFP minigene ratio, 48 h. Potency, µM (doses to about 46.1 µM), for the others: at the highest dose ratio change, negative = inhibition, most hits filed as inhibitors. hit rate 0.01% among 200,000. AID 1487, 2009; active means well fitted inhibition curve with a large enough effect in the signal ratio, with a control signal flat, not every such curve was filed as active; inconclusive means small, poorly fitted or top-dose-only effect, or effect the other way, or a change in a side signal; the % refers to the signal ratio; further: potency means the concentration at half of the fitted maximal effect
#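 S3 HeLa stable clones carrying a lamin A-EGFP splicing minigene plus DsRed2 were seeded at 600 cells/well in Opti-MEM with 2% FBS, pin-dosed and incubated 48 h at 37°C. Acumen cytometry (488 nm) gave the GFP/RFP total-intensity ratio.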
# ALDH1A1 block = qHTS Assay for Inhibitors of Aldehyde Dehydrogenase 1 (ALDH1A1) | Potency, µM (highest dose often 75.3 µM), for the others: top-dose activity, negative = inhibition, actives largely listed as inhibitors | Purified ALDH1A1, NADH fluorescence, propionaldehyde substrate | AID 1030, 2008 | hit rate 7.3% among 220,000;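 further: potency means the concentration at half of the fitted maximal effect; plate controls were no enzyme wells and a reference inhibitor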
# PNC inhibitor = High Content Assay for Compounds that inhibit the Assembly of the Perinucleolar Compartment. activity change (PNC), negative = inhibition, % at 10 µM. PC3M PTB-GFP, PNC prevalence imaging, 16 h; stronger effect = lower value. hit rate 3.1% among 140,000;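 active means readout at or below -70, meaning at least 70% loss of cells showing the perinucleolar compartment, a nuclear body marking cancer cells; inconclusive means readout between -30 and a set limit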;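 further: plate controls were DMSO wells for no effect and camptothecin positive control wells for full effect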
#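 PC3M cells stably expressing PTB-GFP, 750–1000 cells/well, treated 16 h at 37 °C with compound (23 nl of library stock), in duplicate. After paraformaldehyde fixation and Hoechst stain, imaged at 20x; PNC prevalence scored by image analysis.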
# ALOX12 inhib = qHTS Assay for Inhibitors of 12-hLO (12-human lipoxygenase). purified 12-hLO, xylenol orange hydroperoxide absorbance. Potency, µM (doses to about 57.1 µM), without a hit: at the top dose activity change, negative = inhibition, most hits filed as inhibitors. hit rate 0.12% among 150,000; active means well fitted inhibition curve with a large enough effect; inconclusive means small, poorly fitted or top-dose-only effect; further: potency means the concentration at half of the fitted maximal effect; nearly all actives have a fitted effect of over 55% in size
#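 Hydroperoxide formation by human 12-lipoxygenase from 40 uM arachidonic acid was followed colorimetrically via ferric-xylenol orange complex, using the 573/405 nm absorbance ratio. Enzyme concentration was 150 nM, with 30 min reaction at room temperature.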
# HPGD inh = qHTS Assay for Inhibitors of HPGD (15-Hydroxyprostaglandin Dehydrogenase) | AID 894, 2007 | hit rate 4.3% among 150,000 | 15-hydroxyprostaglandin dehydrogenase [NAD(+)] (Homo sapiens), P15428 | purified HPGD, NADH fluorescence kinetic, PGE2 substrate | Potency, µM, without a hit: at the highest dose activity change, negative = inhibition, actives largely listed as inhibitors; further: potency means the concentration at half of the fitted maximal effect
# Target sequence (P15428 whole entry, looked up): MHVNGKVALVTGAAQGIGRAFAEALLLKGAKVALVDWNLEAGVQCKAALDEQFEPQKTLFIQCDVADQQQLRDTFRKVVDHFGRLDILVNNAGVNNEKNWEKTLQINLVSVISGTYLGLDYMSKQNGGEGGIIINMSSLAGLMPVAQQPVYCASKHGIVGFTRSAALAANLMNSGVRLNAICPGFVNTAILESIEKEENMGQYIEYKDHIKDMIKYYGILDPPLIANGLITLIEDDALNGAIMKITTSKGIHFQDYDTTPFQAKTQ
#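 NADH formation kinetics: reaction with 30 uM PGE2 and 1 mM NAD+ (final), 20 nM enzyme, Tris-HCl pH 8 with Tween 20, after 15 min compound preincubation at room temperature. Fluorescence change, last versus first of five reads.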
# Numbers without * were called inactive; ? = inconclusive; nt = not tested or not shown; ! = not active in a repeat; [ ] = dose if it differs, or a comment. Unless noted, the call rests on the fitted dose curve; in most records, active means well fitted inhibition curve with a large enough effect (not every such curve was filed as active); inconclusive means small, poorly fitted or top-dose-only effect, or another doubt; inactive means no such curve, though single readings can be large or run the other way. Unless noted, on the % scale 0 is the no-effect control and ±100 the full control effect.
SMILES,Lamin A splicing,ALDH1A1 block,PNC inhibitor,ALOX12 inhib,HPGD inh
Cn1nnc2cc(C(=O)N3CCCCCC3)ccc21,-0.9%,0.9%,?,-5.9%,3.16µM*
COC(=O)c1cc(NC(=O)c2cc(C)oc2C)cc(C(=O)OC)c1,-3.5%,25.1µM*,-100.0*,-0.2%,-21.0%
COC(=O)CCC(NC(=O)c1cc(-c2ccc3c(c2)OCCO3)oc1C)C(=O)OC (configuration not stated),0.5%,20µM*,-9.7,-4.8%,-19.7%
COc1cccc(C2Nc3c(F)cc(Br)cc3C3C=CCC32)c1OC (configuration not stated),-4.1%,5.7%,21.0,-4.3%,-11.5%
O=C(NCc1ccncc1)c1cn(-c2ccccc2)nc1-c1cccnc1,-13.6%[46 µM],-4.5%,nt,nt,nt
CCc1cc(/C(Cc2ccccn2)=N\Nc2ccccc2)c(O)cc1O,-11.3%[46 µM],7.94µM*,nt,nt,nt
CCC(=O)Nc1cc2c(C)cc(=O)oc2cc1C,5.5%,?,-9.5,-0.9%,?
CCOc1cc(/C=C2/SC(=S)N(CC3CCCO3)C2=O)ccc1O (configuration not stated),-17.9%[46 µM],0.447µM*,nt,nt,nt
CN1/C(=C\C(=O)c2cncc(Br)c2)C(C)(C)c2ccccc21,?,-4.5%,-84.3*,-7.1%,-11.0%
CCOc1ccc(CNC(=O)c2cc3c(=O)n(Cc4cccs4)ccc3nc2C)cc1,-6.8%[46 µM],nt,nt,nt,nt
NC(=O)C1CCN(c2ccc([N+](=O)[O-])cc2Cl)CC1,-14.3%[9.22 µM],20µM*,nt,nt,nt
O=C(CCSCc1ccc(Cl)cc1)N1CCN(c2ccccc2F)CC1,-14.3%[46 µM],nt,nt,nt,nt
S=C(c1ccc(-c2cc(Cl)ccc2Cl)o1)N1CCCCC1,?,2.8%,?,-3.7%,7.94µM*
CCn1ncc([N+](=O)[O-])c1C(=O)NC1CCCCC1,nt,0.8%,nt,nt,nt
N#Cc1cccc(CS(=O)(=O)c2nnnn2C2CCCCC2)c1,nt,25.1µM*,nt,nt,-9.8%
COc1cc(S(=O)(=O)N(Cc2cccnc2)Cc2ccco2)ccc1-n1cnnn1,-0.9%,?,39.3,-4.6%,-4.0%
Cc1ccc(C(=O)Nc2c(C)nc3ccccn3c2=O)cc1,7.9%[46 µM],nt,nt,nt,nt
Cc1ccc(S(=O)(=O)C2(C(=O)N3CCCCCC3)CC2)cc1,-19.5%,7.08µM*,-28.1,-0.3%,12.6µM*
O=C1c2cccnc2C(Nc2ccc(F)c(Cl)c2)N1Cc1cccs1 (configuration not stated),nt,11.2µM*,nt,nt,nt
COc1ccc(CCNC(=O)C(=O)NCC(c2cccs2)S(=O)(=O)c2ccccc2)cc1 (configuration not stated),22.5%[46 µM],nt,nt,nt,nt
c1coc(-c2ncc[nH]2)c1,10.3%,17.8µM*,-97.2*,-2.1%,-11.0%
Cc1cccc(NC(=O)C(=O)NCC(c2ccc3c(c2)OCO3)N2CCOCC2)c1C (configuration not stated),9.5%[46 µM],nt,nt,nt,nt
COc1cccc(C2C(=O)c3ccccc3C2=O)c1,7.2%[46 µM],-0.3%,nt,nt,nt
O=C(c1ccccc1)N1CCN(C(=O)N2CCOCC2)CC1,4.0%,-13.1%,-8.9,-3.3%,-4.6%
COc1ccc(-n2nc(C(=O)NCC(=O)N3CCN(c4ccccn4)CC3)c3ccccc3c2=O)cc1,-19.0%,28.2µM*,-4.7,-8.6%,?
CCOC(=O)C(NC(C)=O)(Nc1ccc(S(=O)(=O)Nc2cc(C)nc(C)n2)cc1)C(F)(F)F (configuration not stated),6.5%,14.1µM*,?,-3.6%,3.6%
[O-]/C(=C(\C(=S)Nc1cccc2ccccc12)[n+]1ccccc1)c1ccc(Cl)s1,-23.0%,?,50.9,-17.1%,?
O=C(NC1CCCCCC1)c1ccc2c(c1)sc1nc(-c3ccc(F)cc3)cn12,-2.4%[46 µM],nt,nt,nt,nt
O=c1cc(CNc2cc(Cl)ccc2Cl)nc2sccn12,-3.9%,4.6%,-113.0*,-0.9%,-27.1%
Cc1cc(SCC(=O)c2cccs2)nc2ccccc12,-8.2%,?,?,15.1%,4.47µM*

# From PubChem
